# Test results: PubChem BioAssay AID485364 (National Center for Advancing Translational Sciences (NCATS), 2010)
# Screen size: about 360,000 compounds; about 11,000 (3.1%) were called active. Inconclusive results (about 4%) are left out. Many of the other results were omitted from the sample, so actives are more common in it than they were. Unmarked numbers belong to inactive results. Calls come from the whole dose curve; as a rule, active = well fitted inhibition curve with a large enough effect; inconclusive = small, poorly fitted or top-dose-only effect; inactive = no such curve, though single readings can be large or run the other way.
# Molecular target: Schistosoma mansoni thioredoxin glutathione reductase (TGR) (UniProt Q962Y6)
# Test: qHTS Assay for the Inhibitors of Schistosoma Mansoni Peroxiredoxins; note: nearly all actives have a fitted effect of over 60% in size
# Conditions: purified TGR, DTNB reduction, TNB absorbance 405 nm; series mostly up to 114 µM; activity change, negative = inhibition: at the top concentration
# How it was run: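 Kinetic colorimetric format: TGR-catalysed, NADPH-driven DTNB reduction monitored via TNB absorbance. Enzyme dispensed at 20 nM; compound exposure 15 min at room temperature before reaction start.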
# % is set by controls: 0 for no effect and ±100 for the full control effect; potency is the fitted concentration of half-maximal effect.
SMILES,"activity change, negative = inhibition [%]",Potency
CCOc1ccc(CC(=O)NCCc2csc3nc(-c4ccccc4F)nn23)cc1,-10.2,
O=C(CCC(=O)N1CC2CCCN2c2ccccc21)NCc1ccccc1Cl (stereo not given),-1.42,
COc1ccc(-c2[nH]c3c(c2-c2c(-n4cccc4)n(C)c(=O)n(C)c2=O)c(=O)n(C)c(=O)n3C)cc1,0.0872,
O=C(NCC(c1ccc(Cl)cc1)N1CCOCC1)c1ccccc1F (stereo not given),-1.87,
COc1ccc(NC(=O)CSc2ccc(-c3ccco3)nn2)c(OC)c1,,20 µM (active)
COc1ccccc1C(CNC(=O)c1cccc(S(=O)(=O)Nc2ccc(F)cc2)c1)N(C)C (stereo not given),-7.49,
COc1ccc(OC)c(-n2nnc(-c3nc(-c4cc(OC)c(OC)c(OC)c4)no3)c2C)c1,6.37,
COc1ccc(CCNC(=O)CCc2c(C)nc3c(c(C)nn3-c3ccc(C)c(C)c3)c2C)c(OC)c1OC,-6.2,
O=C(Cn1cc(SCc2cccc(Cl)c2)c2ccccc21)N1CCCCC1,8.64,
Cc1noc(/C=C/N(C)C)c1S(=O)(=O)N1CCCC(C(=O)Nc2cccc(F)c2)C1 (stereo not given),1.27,
O=C1CC(c2ccccc2)C(=O)N1c1cccc(O)c1 (stereo not given),-8.38,
Oc1c(C(c2ccccn2)N2CCOCC2)ccc2cccnc12 (stereo not given),,0.794 µM (active)
COc1ccc(Cn2ccc3nc(C)c(C(=O)Nc4ccc(C)c(F)c4)cc3c2=O)cc1,-0.138,
CCOC(=O)c1cccc(NC(=O)C(Cc2ccccc2)NS(=O)(=O)c2cccc3nsnc23)c1 (stereo not given),3.11,
COc1cccc(Nc2nc3ccccc3c3nncn23)c1,1.24,
O=C(Nc1cc(-c2nc3ccccc3o2)ccc1Cl)c1cc([N+](=O)[O-])ccc1N1CCOCC1,-0.536,
CCC1CCCCN1S(=O)(=O)c1ccc(NC(=O)c2cc(=O)c3ccccc3o2)cc1 (stereo not given),2.57,
O=C(OCC#CCSc1nnc(-c2ccncc2)o1)c1sc2ccccc2c1Cl,-26.9,
CC(C)c1ccc(C2C(C(=O)c3ccco3)=C(O)C(=O)N2CC2CCCO2)cc1 (stereo not given),12.7,
CCCNC(=O)C1CCN(c2nc3ccc(C)cc3[nH]2)CC1,13.9,
Cc1ccc(C2Nc3cccc4cccc(c34)N2)cc1,,17.8 µM (active)
Cc1ccc(NC(=O)Cn2c(=O)n(-c3ccccc3)c(=O)c3c4c(sc32)CCCC4)cc1,5.28,
Cc1ccc(C(=O)COC(=O)C(Cc2c[nH]c3ccccc23)NC(=O)c2ccc(Br)cc2)cc1 (stereo not given),0.457,
CCN1CCN(C(c2ccc(C)cc2)c2c(O)cc(C)n(Cc3ccco3)c2=O)CC1 (stereo not given),,4.47 µM (active)
Cc1ccc(CNC(=O)CCS(=O)(=O)c2ccc3c(c2)CC(C)N3C(=O)C2CC2)o1 (stereo not given),,44.7 µM (active)

SMILES,"activity change, negative = inhibition [%]",Potency
Cc1ccc(-c2csc(NC3OC(=O)c4ccccc43)n2)cc1 (stereo not given),,28.2 µM (active)
Cc1c(C(=O)NCc2ccccc2Br)oc2ccc3c(c12)C(=O)CC(C)(C)O3,1.93,
Cc1nnc(N2CCCC(C(=O)NCCN(C)C)C2)c2nn(-c3ccccc3)c(C)c12 (stereo not given),38.7,
Cn1cc(S(=O)(=O)N2CCC(Cc3ccccc3)CC2)c(=O)n(C)c1=O,-22.8,
O=C(Cn1c(-c2cccs2)cc2ccccc21)NCCc1ccc(Cl)cc1,-1.12,
O=C(NCCCO)C(=O)Nc1c2c(nn1-c1ccccc1)CSC2,-19.7,
COc1ccccc1C(c1nnnn1CC1CCCO1)N1CCN(c2ccccc2)CC1 (stereo not given),-1.2,
Cc1ccc(C(=O)Nc2ccc(OCc3cc(=O)n4c(C)csc4n3)cc2)cc1,0.173,
Cc1noc2ncnc(NCc3ccccc3Cl)c12,-1.77,
CCOC(=O)c1cc2n(c1N)-c1ccccc1C2=O,,31.6 µM (active)
Cc1ccc(/C=C(\C#N)C(=O)Nc2cc(C)ccc2C)cc1,9.44,
COc1ccc(NC(=O)Cn2c(=O)n(Cc3ccc(C(=O)NCc4ccccc4Cl)cc3)c(=O)c3ccccc32)cc1,1.76,
CCc1ccc(NC(=O)C2CCCN2S(=O)(=O)c2ccc3nc(-c4ccccc4)[nH]c3c2)cc1 (stereo not given),-9.77,
CCCC(=O)Nc1cc(C(=O)NCc2ccc(OC)cc2)ccc1S(=O)(=O)c1ccc(Cl)cc1,10.6,
O=C(NC1CCCCC1)c1ccc(Cn2c(SCc3ccccc3)nc3cccnc32)cc1,3.32,
CN=C1S/C(=C\c2c(OC)cc(OC)cc2OC)C(=O)N1C,-16.8,
CSc1ccccc1NC(=O)COC(=O)CCCOc1ccc(C)cc1,-1.77,
c1ccc(C2=Nc3cccc4cccc(c34)N2)cc1,,35.5 µM (active)
CCn1c2c(c(=O)n3ncc(C(=O)N4CCN(c5ccccc5)CC4)c13)CN(Cc1ccc(OC)cc1)CC2,-22.6,
Cc1cccc(NC(=O)c2ccc([N+](=O)[O-])o2)c1,,31.6 µM (active)
Cc1cc(C)c2nc(N(CCN(C)C)C(=O)/C=C/c3cccs3)sc2c1,-18,
CCC1CCCCN1C(=O)Cn1c(=O)n(CCCCCC(=O)NCc2ccccc2)c(=O)c2sccc21 (stereo not given),-7.45,
CCC(C)(C)n1nnnc1C(c1ccc(OC)c(OC)c1)N1CCN(C(=O)c2ccco2)CC1 (stereo not given),-29.5,
Cc1ccc(C2C=C(c3ccc(Cl)cc3)Nc3nc(NC(=O)CCC(=O)O)nn32)cc1 (stereo not given),,17.8 µM (active)
Cc1ccc(N=C2NC(=O)/C(=C/C=C/c3ccco3)S2)cc1C,,44.7 µM (active)
